Results from PubChem BioAssay AID1159580 (chemical genetic matrix, 2015).
Values joined by “and” are separate entries in the source; they are usually repeats but may differ in a detail not shown here. Equal entries are not always repeated. Screen size: about 5,500 compounds; about 2,000 (36%) were called active. Inconclusive results (about 18%) are left out. No stated cut-off is given here; in the data, active means normalized growth mostly below about 0.91 (no sharp cut-off); inconclusive means no clear call, values can overlap the other calls; inactive means mostly above about 0.92. The list shows a part of the results.

Assay: chemical genetic growth profiling, strain panel (AID 1159580);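 further: tested at 20 µM; growth read once vehicle control cultures reached saturation at 30 °C; 1 = growth at the plate median or of vehicle wells; lower values mean less growth of the strain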
Conditions: S. cerevisiae deletion strains, growth OD

Measured: normalized growth

CC1CNCCN1S(=O)(=O)c1cccc2cnccc12 (stereo unspecified)
inactive: locus YAL013W, strain DEP1, active compounds read low 1.01 and 1 | locus YAL040C, strain CLN3, active compounds read low 1.09 and 0.997 | locus YCL061C, strain MRC1 (second series), active compounds read low 0.998 and 1.01 | locus YDR150W, strain NUM1, active compounds read low 1 | locus YDR363W, strain ESC2, active compounds read low 0.993 and 1.01 | locus YER002W, strain NOP16, active compounds read low 0.988 and 1.01 | locus YGR078C, strain PAC10, active compounds read low 1.01 | locus YMR263W, strain SAP30, active compounds read low 1 | locus YNL153C, strain GIM3, active compounds read low 0.991 | locus YNL175C, strain NOP13, active compounds read low 0.996 and 0.999 | locus YNL197C, strain WHI3, active compounds read low 1.01 | locus YNL224C, strain SQS1, active compounds read low 1.02 | locus YNL322C, strain KRE1, active compounds read low 0.999 | locus YOR083W, strain WHI5 (second series), active compounds read low 1 and 1.03 | locus YPL055C, strain LGE1, active compounds read low 1.01 | locus YPL241C, strain CIN2, active compounds read low 0.996
